esBAF inh: Bmi1 luciferase reporter increase in mESCs, primary screen, esBAF inhibitor project, mouse ES cells, Bmi1 luciferase knock-in, single point. 24 h; 100% = twice the neutral-well signal. reporter increase, % at 12.5 µM. hit rate 2% among 350,000; in the data active means activation above about 40%; inconclusive means no clear call, values can overlap the other calls;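 further: a rise in the Bmi1 reporter signal indicates esBAF inhibition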
MITF TRPM1 inh: inhibitors of MITF-dependent TRPM1 promoter reporter, primary screen, cell-based, SK-MEL-5, single point, luciferase | SK-MEL-5 TRPM1 promoter luciferase, 24 h | AID 488899, 2010 | inhibition, % at 12.5 µM | hit rate 0.83% among 330,000;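 active means mean inhibition across replicates of 60% or more, whatever share of single replicates reaches that level; inconclusive means some that reach 60%, reason not given; inactive means mean inhibition across replicates below 60%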
EWS-Fli inh: EWS/Fli-driven NR0B1 reporter inhibitors, primary screen, A673 cells, NR0B1 luciferase, luminescence, MLPCN library | hit rate 0.67% among 350,000 | viability-normalised | inhibition, % at 12.6 µM | AID 651661, 2012;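 active means mean inhibition of at least 50% after viability correction, with every replicate also passing that limit; inconclusive means mean reaches 50% but only one of two replicates passes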;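 further: firefly luciferase signal divided by Alamar Blue viability fluorescence both relative to DMSO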
PAX8 reporter: inhibitors of PAX8-driven TPO luciferase reporter, primary screen, RMG-I cells, single concentration | SteadyGlo, 24 h | inhibition, % at 12.6 µM | AID 652154, 2013 | hit rate 1.2% among 360,000;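 active means mean replicate inhibition at least 60% with every replicate also reaching 60%; inconclusive means only one of the two criteria is met; inactive means mean below 60% and not all replicates reaching 60%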;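 further: luciferase light reporting Pax8 driven TPO promoter activity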
Wnt act: Wnt/beta-catenin pathway activators, primary screen, cell-based, plate reader, single point; hit rate 1.2% among 300,000; Wnt/beta-catenin reporter cell assay, activator; AID 743398, 2014; activation, % at 9.35 µM; in the data active means activation above about 30%, passing the limit was not always enough; inconclusive means no clear call, values can overlap the other calls
MITF TRPM1 HTS: activators of MITF-driven TRPM1 promoter reporter, primary screen, cell-based, SK-MEL-5, luciferase, single point | SK-MEL-5 TRPM1-promoter luciferase, 24 h; % of positive control, neutral wells = 0 | activation, % at 12.5 µM | hit rate 0.75% among 300,000 | AID 588334, 2011;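 active means mean activation of at least 80% with every replicate also reaching 80%; inconclusive means mean reaches 80% but some replicate falls short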
Each line names hits and unclear results; the compound was inactive in the other large screens. A selection: hits, their analogues and other compounds. The true share with any hit is near 4%.

COc1ccc(NC(=O)Nc2ccc3c(c2)C(=O)N([C@H](C)CO)C[C@@H](C)[C@@H](CN(C)S(=O)(=O)c2ccccc2)OCCCC[C@H](C)O3)cc1	none (no result: MITF TRPM1 inh, Wnt act, MITF TRPM1 HTS)
O=C(c1cc(-c2ccc(O)cc2)on1)N1CCCC1	none
Cc1cc(Cl)c2oc(C(=O)N3CCN(C(=O)c4ccco4)CC3)c(C)c2c1	esBAF inh 52
Cc1cc(-c2ccccc2)nc(N/N=C/c2ccc(O)cc2O)n1	none (no result: MITF TRPM1 HTS)
COc1ccccc1-c1nc(-c2ccc(C)nc2OC)no1	esBAF inh 69, Wnt act 61 (no result: EWS-Fli inh, MITF TRPM1 HTS)
CC(C)CC#Cc1ccc2c(c1)O[C@@H](CN(C)Cc1ccncc1)[C@@H](C)CN([C@H](C)CO)S2(=O)=O	none (no result: MITF TRPM1 inh, Wnt act, MITF TRPM1 HTS)
Cc1noc(C)c1NC(=O)N(C)C[C@H]1Oc2ccc(NS(C)(=O)=O)cc2CC(=O)N([C@@H](C)CO)C[C@@H]1C	none (no result: MITF TRPM1 inh, Wnt act, MITF TRPM1 HTS)
Cc1cccc(S(=O)(=O)N2C[C@@H]3N[C@H](C2)C3c2ccc(-c3cccnc3)cc2)c1 (stereo partly specified)	none (no result: esBAF inh, MITF TRPM1 inh, Wnt act, MITF TRPM1 HTS)
Cc1nc2ccccn2c1C(=O)N/N=C/c1ccc2c(c1)OCO2	MITF TRPM1 HTS 88 (no result: esBAF inh, EWS-Fli inh)
C[C@H](CO)N1C[C@H](C)[C@H](CN(C)Cc2ccc(Oc3ccccc3)cc2)Oc2ncc(-c3cncnc3)cc2C1=O	none (no result: MITF TRPM1 inh, Wnt act, MITF TRPM1 HTS)
O=C(C[C@H]1C=C[C@H](NC(=O)c2ccc(F)cc2)[C@@H](CO)O1)NCCc1ccncc1	none (no result: MITF TRPM1 inh, Wnt act, MITF TRPM1 HTS)
C[C@H]1CN([C@@H](C)CO)C(=O)c2c(c3ccccc3n2C)-c2ccccc2CO[C@@H]1CN(C)S(=O)(=O)c1ccccc1F	PAX8 reporter 73.9 (no result: MITF TRPM1 inh, Wnt act, MITF TRPM1 HTS)
COc1ccc(S(=O)(=O)Nc2ccc3c(c2)C(=O)N([C@H](C)CO)C[C@@H](C)[C@H](CN(C)Cc2ccc(C(F)(F)F)cc2)OCCCC[C@@H](C)O3)cc1	none (no result: MITF TRPM1 inh, Wnt act, MITF TRPM1 HTS)
C[C@@H]1CN([C@@H](C)CO)S(=O)(=O)c2ccc(C#CC3CC3)cc2O[C@H]1CN(C)Cc1cncnc1	none (no result: esBAF inh, MITF TRPM1 inh, PAX8 reporter, Wnt act, MITF TRPM1 HTS)
COc1ccccc1-c1cc(C(=O)NC2CCCC2)no1	esBAF inh 46.0
COCCNC(=O)c1cc2c(c(-c3cccc(-c4ccc(C#N)cc4)c3)n1)[C@H](CCO)N(C(=O)CC1CC1)C2	none (no result: esBAF inh, MITF TRPM1 inh, Wnt act, MITF TRPM1 HTS)
Cc1ccccc1S(=O)(=O)/N=C(/Nc1nc2ccccc2s1)c1ccccc1	esBAF inh 62.5, Wnt act 53.0, MITF TRPM1 HTS 98.2
CCN(c1ccccc1)S(=O)(=O)c1ccc(C(=O)Nc2ccncc2)cc1	none
COc1nc(C)ccc1-c1noc(-c2ccccn2)n1	none (no result: PAX8 reporter)
C[C@H]1CN([C@@H](C)CO)C(=O)Cc2cc(NS(=O)(=O)c3cccs3)ccc2O[C@H]1CN(C)S(=O)(=O)c1ccccc1	none (no result: MITF TRPM1 inh, Wnt act, MITF TRPM1 HTS)
COc1ccccc1CNC(=O)C[C@@H]1CC[C@H]2[C@@H](COC[C@@H](O)CN2C(=O)Nc2ccc(Cl)cc2)O1	none (no result: MITF TRPM1 inh, Wnt act, MITF TRPM1 HTS)
Cc1ccc(C(=O)NCCC(=O)N2CCOCC2)cc1	Wnt act 37 (no result: esBAF inh)
Cc1cc(C)c(NN=c2c(=O)c3ccccc3c2=O)c(C)c1	MITF TRPM1 HTS 116 (no result: EWS-Fli inh, PAX8 reporter)
C[C@H]1CN([C@@H](C)CO)S(=O)(=O)c2ccc(/C=C/c3ccccc3)cc2O[C@@H]1CN(C)C(=O)CN1CCOCC1	none (no result: MITF TRPM1 inh, Wnt act, MITF TRPM1 HTS)
CCOC(=O)c1sc(NC(=O)c2ccc(CC)s2)nc1C	esBAF inh 51 (no result: EWS-Fli inh, Wnt act)
O=C(Nc1cc2ccccc2oc1=O)c1ccccc1	MITF TRPM1 inh 63, EWS-Fli inh 74 (no result: esBAF inh)
COC(=O)c1c(NC(=O)c2cccs2)sc2c1CCC(C)C2 (stereo unspecified)	esBAF inh 50 (no result: EWS-Fli inh, PAX8 reporter)
Cc1noc(N)c1C(=O)Nc1ccc(C(C)(C)C)cc1	Wnt act 51, MITF TRPM1 HTS 86 (no result: esBAF inh, EWS-Fli inh)
CN(C)S(=O)(=O)c1ccc2nc(NC(=O)c3cccnc3)sc2c1	Wnt act 38 (no result: esBAF inh, EWS-Fli inh)
COc1ccc(S(=O)(=O)Nc2ccc3c(c2)C(=O)N([C@H](C)CO)C[C@H](C)[C@@H](CN(C)Cc2ccc(Cl)c(Cl)c2)OCCCC[C@H](C)O3)cc1	none (no result: MITF TRPM1 inh, Wnt act, MITF TRPM1 HTS)
C[C@@H]1CN([C@H](C)CO)C(=O)c2cc(C#CC3(O)CCCC3)cnc2O[C@H]1CN(C)C(=O)C1CC1	none (no result: esBAF inh, MITF TRPM1 inh, PAX8 reporter, Wnt act, MITF TRPM1 HTS)
O=C(Nc1nnc(C2CC2)s1)c1ccc(Cl)nc1	esBAF inh 53, Wnt act 34
C[C@@H]1CN([C@H](C)CO)S(=O)(=O)c2ccc(C#Cc3ccc(F)cc3)cc2O[C@H]1CN(C)C(=O)NC1CCCCC1	PAX8 reporter 98 (no result: MITF TRPM1 inh, Wnt act, MITF TRPM1 HTS)
COc1cc(C(CCN2CCCC2)c2c(OC)cc(OC)c3ccc(=O)oc23)cc(OC)c1OC (stereo unspecified)	none
CCCC#Cc1ccc([C@@H]2[C@H]3CN(S(=O)(=O)c4ccccc4F)CCCCN3[C@H]2CO)cc1	PAX8 reporter 95 (no result: MITF TRPM1 inh, Wnt act, MITF TRPM1 HTS)
COC(=O)c1ccc(N=Nc2ccccc2)cc1	esBAF inh 76.3
O=S(=O)(Cc1noc(-c2ccccc2Cl)n1)c1ccccn1	esBAF inh 44, Wnt act 40, MITF TRPM1 HTS inconclusive
COc1ccc(CNc2nc3ccccc3n2C)c(O)c1	Wnt act inconclusive, MITF TRPM1 HTS 93
O=C(Oc1c(CN2CCOCC2)cc(Cl)c2cccnc12)c1ccccc1Cl	MITF TRPM1 inh 76
Cc1ccccc1-c1cnc2c(c1)C(=O)N([C@@H](C)CO)C[C@@H](C)[C@@H](CN(C)C(=O)c1ccncc1)O2	none (no result: MITF TRPM1 inh, PAX8 reporter, Wnt act, MITF TRPM1 HTS)
C[C@@H]1CN([C@H](C)CO)C(=O)Cc2cc(NC(=O)Nc3ccc(F)cc3)ccc2O[C@H]1CN(C)Cc1ccc(Cl)c(Cl)c1	PAX8 reporter 109 (no result: MITF TRPM1 inh, Wnt act, MITF TRPM1 HTS)
CC(C)NC(=O)Nc1ccc2c(c1)CC(=O)N([C@H](C)CO)C[C@H](C)[C@@H](CN(C)C)O2	none (no result: MITF TRPM1 inh, EWS-Fli inh, Wnt act, MITF TRPM1 HTS)
CC1=NN(c2nc(N)nc(/C(C#N)=C/c3ccc([N+](=O)[O-])o3)n2)C(C)(C)C1	MITF TRPM1 inh 91, EWS-Fli inh 70 (no result: esBAF inh)
